Drawing on PubChem BioAssay AID504385 (National Center for Advancing Translational Sciences (NCATS), 2011), this text covers outcome and IC50 for seven compounds.

The structures appear in SMILES notation. Active and inactive are the calls of the source. How the calls were made is not given here.

The assay deals with Lutropin-choriogonadotropic hormone receptor (Homo sapiens) (UniProt P22888). The assay can be described thus: Counterscreen for antagonists of the thyroid stimulating hormone receptor: ELISA activity in a Luteinizing Hormone Receptor cell line. To be noted: HEK293 LHR cells, LH-induced cAMP ELISA. From the text: TSH is an alpha/beta heterodimeric glycoprotein hormone secreted from the anterior pituitary gland which belongs to the glycoprotein hormone family. The actions of TSH are mediated by a seven-transmembrane receptor, which upon TSH binding couples preferentially to the G-alpha (s) protein (Gs), resulting in activation of adenylate cyclase and increase in cyclic adenosine 3', 5' monophosphate (cAMP). The TSH receptor (THSR) is mainly expressed in thyroid follicular cells and regulates their growth and function. This cell based assay was conducted on a TSHR transfected HEK 293 cell line, measuring cAMP stimulation using antibody-based Homogeneous Time Resolved Fluorescence (HTRF). Our goal is to identify small molecules that will inhibit (antagonize) the thyroid-stimulating hormone receptor (TSHR), a member of the 7 transmembrane-spanning receptor (7TMR) family of cell surface receptors. TSHR-mediated hyperthyroidism is important in thyroid pathology. The development of small molecule antagonists of TSHR may lead to therapeutic approaches for TSHR-mediated hyperthyroidism caused by constitutively activating mutations or stimulating auto-antibodies associated with Graves' disease. Graves' disease is the leading cause of hyperthyroidism and is caused by autoantibodies that stimulate TSHR (TsAbs) causing thyroid growth and unregulated overproduction of thyroid hormones and existing treatments have liabilities (agranulocytosis). In addition, TSHRs are known to be expressed in multiple extrathyroidal tissues including bone, brain, kidney, testis, fat and cells of the immune system but the role of the TSHR in these tissues is not clear. Therefore, TSHR antagonists/inverse agonists could be used as probes of extrathyroidal TSHR function. Finally, TSHR inverse agonists, which are a subclass of antagonists that inhibit agonist-independent (or basal or constitutive) TSHR signaling, could be used to inhibit TSH-independent signaling in patients with recurrent or metastatic thyroid cancer who are receiving thyroid hormone to suppress TSH. In order to confirm specificity of the compounds to the TSHR, a confirmatory assay was conducted on a similar family member, the Luteinizing Hormone Receptor, transfected into a HEK 293 cell line, using an orthogonal detection technology to measure cAMP stimulation: an ELISA based cAMP competition assay using cAMP-Screen Direct System (Applied Biosystems, Foster City, CA)/
Sequence of Lutropin-choriogonadotropic hormone receptor (Homo sapiens) (P22888 whole entry, looked up): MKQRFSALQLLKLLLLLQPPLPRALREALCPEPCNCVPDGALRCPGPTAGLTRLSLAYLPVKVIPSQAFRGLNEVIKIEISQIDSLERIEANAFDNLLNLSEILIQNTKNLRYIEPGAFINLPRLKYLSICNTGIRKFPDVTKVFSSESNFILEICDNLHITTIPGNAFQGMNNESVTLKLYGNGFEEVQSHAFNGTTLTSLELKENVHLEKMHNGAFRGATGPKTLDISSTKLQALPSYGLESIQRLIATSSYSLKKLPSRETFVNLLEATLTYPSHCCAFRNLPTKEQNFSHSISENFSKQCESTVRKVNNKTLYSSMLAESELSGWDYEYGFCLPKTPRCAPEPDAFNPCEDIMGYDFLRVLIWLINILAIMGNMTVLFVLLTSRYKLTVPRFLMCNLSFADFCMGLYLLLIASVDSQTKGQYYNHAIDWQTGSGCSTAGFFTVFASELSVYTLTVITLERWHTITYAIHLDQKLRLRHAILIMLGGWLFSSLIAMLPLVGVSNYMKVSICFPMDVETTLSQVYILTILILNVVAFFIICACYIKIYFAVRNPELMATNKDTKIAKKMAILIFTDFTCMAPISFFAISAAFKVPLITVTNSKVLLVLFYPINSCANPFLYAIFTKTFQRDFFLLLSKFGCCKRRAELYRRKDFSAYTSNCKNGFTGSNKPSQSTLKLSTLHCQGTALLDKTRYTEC
Transiently transfected HEK-EM 293 cells or cells stably expressing LHR were seeded into 96-well plates at a density of 7 x10^4 cells per well in DMEM containing 10% FBS. Cells were cultured for 24 h before incubation for 20 min in HBSS/10 mM HEPES (pH 7.4). To determine the effect of the compound on LH induced LHR activity, cells were incubated for 20 min with the compound in HBSS/HEPES without IBMX and subsequently for 40 min with bovine LH (Sigma) and the compound in HBSS/HEPES supplemented with 1 mM IBMX at 37 C. The levels of cAMP in cells incubated in HBSS/HEPES without IBMX were subtracted in all experiments. After aspiration of the incubation medium, cells were lysed using lysis buffer of the cAMP-Screen Direct system (Applied Biosystems, Foster City, CA). The cAMP content of the cell lysate was determined using the method described in the manufacturer's protocol. The chemiluminescence signal was measured in a VICTOR3 V 1420 multilabel counter (PerkinElmer, Norwalk, CT). The potency (IC50) of the ligands were obtained from dose-response curves by data analysis with GraphPad Prism 4 for Windows.
On the technique in general: The purpose of a counterscreen is to sort out artefacts and off-target activity.
Consider `CCc1cccc(CC)c1OCc1cc(C2Nc3ccccc3C(=O)N2Cc2ccco2)ccc1OC` (configuration not stated), for which the call was inactive.

For orientation: IC50 means the concentration that inhibits the measured activity by half. As for `COc1ccc(C2Nc3ccccc3C(=O)N2Cc2ccco2)cc1COc1c(C)cccc1C` (configuration not stated), the concentration for half-maximal inhibition (IC50) is 0.48 µM (active).

Take `COc1ccc(C2Nc3ccccc3C(=O)N2Cc2cccnc2)cc1COc1c(C)cccc1C` (configuration not stated): the compound was called inactive.

Consider `COc1ccc(C2Nc3ccccc3C(=O)N2Cc2ccco2)cc1CSc1c(C)cccc1C` (configuration not stated), for which the outcome was inactive.

Take `Cc1cccc(C)c1OCc1cccc(C2Nc3ccccc3C(=O)N2Cc2ccco2)c1` (configuration not stated): the outcome was inactive.

As for `COc1ccc(C2Nc3ccccc3C(=O)N2Cc2ccc(C)o2)cc1COc1c(C)cccc1C` (configuration not stated), the compound was called inactive.

In the case of `COc1ccc(C2Nc3ccccc3C(=O)N2Cc2ccco2)cc1COc1c(C)cc(NC(C)=O)cc1C` (configuration not stated), the outcome was inactive.
